Laboratory results published in PubChem BioAssay (EPA / NIEHS).
The source made the active and inactive calls. Rule for the calls: active = hit-call score of the fitted dose curve at least 0.9, where 1 is the maximum; inactive = score below 0.9.

Experiment: ATG_CRE_CIS: Attagene CIS-FACTORIAL HepG2 Assay for human cAMP Responsive Element (CRE) binding protein 3 (AID 2282926)
Conditions: HepG2 CRE cis-reporter, Attagene multiplexed mRNA; actives raise or lower the signal
Summary of the method: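 Assay format: transient reporter transfection of HepG2, 24 h treatment, total RNA isolation with DNase I step. Reporter abundance read by fluorescence after PCR and capillary separation; DMSO-normalised gain or loss fitting.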
In the case of `C=C(C)C(=O)OCCO`, the outcome is reported as “inactive”.
For `C1=Cc2ccccc2C1`, the outcome was “inactive”.
With `CCOC(=O)CC` the outcome was “inactive”.
For `CCC(=O)Oc1ccc(/C(CC)=C(\CC)c2ccc(OC(=O)CC)cc2)cc1`, the AC50 was 25.9 µM (active).
For `CO[Si](CCC1CCC2OC2C1)(OC)OC` (stereo not given), the outcome was “inactive”.
For `CCCCCC/C=C\CCCCCCCC(=O)O`, the AC50 was 34.7 µM (active).
With `Cc1cc(=O)n(-c2ccccc2)n1C` the outcome was “inactive”.
With `FC(F)(F)C(=NOCC1OCCO1)c1ccc(Cl)cc1` the outcome was “inactive”.
In the case of `CCOC(=O)N1CCC(=C2c3ccc(Cl)cc3CCc3cccnc32)CC1`, the outcome is reported as “inactive”.
With `COc1cc(C)ccc1C(C)C` the outcome was “inactive”.
For `CCCCCCCOC(=O)CCC`, the outcome was “inactive”.
With `Cc1ccc(C(C)c2ccc(C)c(C)c2)cc1C` the outcome was “inactive”.
In the case of `O=C(/C=C/C=C/c1ccc2c(c1)OCO2)N1CCCCC1`, the outcome is reported as “inactive”.
For `CC(C)=CCC[C@H](C)CCO`, the outcome was “inactive”.
With `O=C1CCCCCCCCCCC(=O)OCCO1` the outcome was “inactive”.
In the case of `COCC(C)N` (stereo not given), the outcome is reported as “inactive”.
In the case of `CC(=O)[C@@]1(O)CC[C@H]2[C@@H]3C[C@H](C)C4=CC(=O)C=C[C@]4(C)[C@@]3(F)[C@@H](O)C[C@@]21C`, the outcome is reported as “inactive”.
With `CC(C)CC(O)Cc1ccccc1` (stereo not given) the outcome was “inactive”.
In the case of `CCCCOCCOC(=O)COc1nc(Cl)c(Cl)cc1Cl`, the outcome is reported as “inactive”.
For `COC(=O)/C=C\C(=O)O`, the outcome was “inactive”.
For `C=C[Si](OC(C)=O)(OC(C)=O)OC(C)=O`, the outcome was “inactive”.
With `Cc1c(C)c([N+](=O)[O-])c(C(C)(C)C)c([N+](=O)[O-])c1C` the outcome was “inactive”.
For `O=[N+]([O-])C1(Br)COCOC1`, the AC50 was 53.6 µM (active).
With `CC(C)=CC1CC(C)CCO1` (stereo not given) the outcome was “inactive”.
In the case of `Nc1ccc(-c2ccc(F)cc2)cc1`, the outcome is reported as “inactive”.
With `FC(F)=C(F)OC(F)(F)C(F)(F)C(F)(F)F` the outcome was “inactive”.
In the case of `CCCOC(=O)CCCCC(=O)OCCC`, the outcome is reported as “inactive”.
In the case of `OCCN(CCO)c1ccccc1`, the outcome is reported as “inactive”.
With `O=C(O)c1cc(Cl)cc([N+](=O)[O-])c1Cl` the outcome was “inactive”.
For `CCCCC(CC)COC(=O)c1ccccc1O` (stereo not given), the outcome was “inactive”.
For `CCc1nccnc1C`, the outcome was “inactive”.
With `CC(=O)Nc1ccc2c(c1)Cc1cc(NC(C)=O)ccc1-2` the outcome was “inactive”.
For `OCCCS`, the outcome was “inactive”.
For `Cc1cccc(OCCOc2cccc(C)c2)c1`, the outcome was “inactive”.
For `Cc1ccc([N+](=O)[O-])cc1S(=O)(=O)O`, the outcome was “inactive”.
With `COC(=O)c1cc(Cl)ccc1[N+](=O)[O-]` the outcome was “inactive”.
For `Cc1oncc1C(=O)Nc1ccc(C(F)(F)F)cc1`, the outcome was “inactive”.
In the case of `CC(C)c1ccc2cc(C(C)C)ccc2c1`, the AC50 is reported as 62 µM (active).
In the case of `C=CC(=O)OCCOC(=O)C=C`, the outcome is reported as “inactive”.
For `CCCCCCCCCCCCCOP(=O)(O)O`, the outcome was “inactive”.
